Screening data deposited in PubChem by several laboratories.
PABP1 MLLE inh – inhibitors of PABP1 MLLE–PAM2 peptide binding, primary screen, biochemical, fluorescence polarization, FITC-PAM2, GST-MLLE | Polyadenylate-binding protein 1 (Homo sapiens), P11940 | inhibition, % at 20 µM | hit rate 0.36% among 360,000 | AID 588489, 2011; in the data active = inhibition above about 35%, passing the limit was not always enough;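 also: plate controls were DMSO wells with GST-MLLE for no effect and wells lacking GST-MLLE protein for full effect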
Target sequence (P11940 whole entry, looked up): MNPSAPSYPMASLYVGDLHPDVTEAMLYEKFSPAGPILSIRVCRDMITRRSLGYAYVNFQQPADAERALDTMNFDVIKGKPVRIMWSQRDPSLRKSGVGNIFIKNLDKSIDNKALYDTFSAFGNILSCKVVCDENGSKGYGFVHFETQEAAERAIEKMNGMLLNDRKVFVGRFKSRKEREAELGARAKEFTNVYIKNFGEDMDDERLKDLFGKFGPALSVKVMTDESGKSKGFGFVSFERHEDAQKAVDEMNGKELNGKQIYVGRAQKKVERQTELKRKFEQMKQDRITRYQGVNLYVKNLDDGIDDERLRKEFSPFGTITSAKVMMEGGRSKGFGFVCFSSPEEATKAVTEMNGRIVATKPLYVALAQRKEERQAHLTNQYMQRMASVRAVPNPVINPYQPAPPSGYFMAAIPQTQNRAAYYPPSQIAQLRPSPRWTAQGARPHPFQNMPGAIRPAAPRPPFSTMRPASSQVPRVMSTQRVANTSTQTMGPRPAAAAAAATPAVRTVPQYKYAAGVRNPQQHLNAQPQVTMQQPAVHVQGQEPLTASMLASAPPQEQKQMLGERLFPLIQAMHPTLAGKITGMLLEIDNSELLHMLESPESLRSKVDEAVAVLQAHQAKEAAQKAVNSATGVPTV
ABCB6 inh 2 – ABCB6 transporter inhibitors, primary screen, K562-ABCB6 cells, flow cytometry, MLPCN library | ATP-binding cassette sub-family B member 6 (Homo sapiens), Q9NP58 | K562-ABCB6 porphyrin accumulation, 1 h; hits give low values | fluorescence ratio to DMSO, % at 10 µM | hit rate 0.19% among 360,000 | AID 602162, 2011;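 active = fluorescence ratio to DMSO below 75%, the collection mean minus 3 SD; inconclusive = too few cells collected in the well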;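 also: signal is porphyrin accumulated inside mitochondria; 100% equals median channel fluorescence of DMSO control wells; lower ratio means ABCB6 inhibition with less porphyrin fluorescence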
PHOSPHO1 block – PubChem AID 1565; inhibition, % at 13.3 µM; Phosphoethanolamine/phosphocholine phosphatase (Homo sapiens), Q8TCT1; hit rate 1.1% among 290,000; recombinant PHOSPHO1, absorbance phosphatase assay; in the data active = inhibition above about 60%
AI-2 QS mod – Vibrio harveyi AI-2 quorum sensing modulators, primary screen, JMH597 strain, luminescence/OD600 ratio | AID 2094, 2009 | activity change, % at 7.5 µM | hit rate 0.4% among 300,000 | Vibrio harveyi JMH597 AI-2 luminescence/OD600 ratio, 9 h; hits give low values; strain lacks LuxN and CqsS sensors; 0 = neutral-control median; in the data active = activity change below about -75%, passing the limit was not always enough; inconclusive = no clear call, values can overlap the other calls;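 also: luminescence divided by OD600 gain over 9 h not by final OD600 alone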
PABP FP inh – PABP poly(A) RNA binding inhibitors, primary screen, biochemical, fluorescence polarization, uHTS; Polyadenylate-binding protein 1 (Homo sapiens), P11940; calls only at 35 µM; hit rate 1% among 290,000; AID 2014, 2009;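 also: calls also rest on retests at 20 µM and on dose response follow-up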
eIF4H FP inh – human eIF4H binding inhibitors, primary screen, translation initiation inhibitor project, biochemical, uHTS, fluorescence polarization. eIF4H fluorescence polarization binding assay. AID 2012, 2009. hit rate 0.94% among 290,000. inhibition, % at 35 µM;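 also: calls also rest on retests at 20 µM and on dose response follow-up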
The depositor's hits bear a star; i = inactive; ? = inconclusive; . = not tested or not shown; + = active, no number. Shown are actives, neighbours in structure and some others; about 2.6% of the full set was active somewhere. Unless noted, no rule for the calls is given here.

SMILES	PABP1 MLLE inh	ABCB6 inh 2	PHOSPHO1 block	AI-2 QS mod	PABP FP inh	eIF4H FP inh
CCNC(=O)C1(C)CCCN1C(=O)c1c(F)cccc1F (stereo not given)	10	100	.	.	.	.
CCCCn1c(SCN2C(=O)c3ccccc3C2=O)nc2cc(S(N)(=O)=O)ccc21	-98	101	90*	20	i	2
OC(c1ccc(F)c(F)c1)c1nc(-c2cnc3ccccc3c2)cs1 (stereo not given)	-2	97	.	.	.	.
COc1cccc(CN2CCC2(C)C(=O)Nc2ccc3c(c2)CCN3C(C)=O)c1F (stereo not given)	13	76	.	.	.	.
c1ccc(NCc2nc(-c3ccccc3)no2)cc1	-4	150	48	-87*	i	-11
O=C(N/N=C/c1ccc([N+](=O)[O-])o1)c1sc2ccccc2c1Cl	-26	155	44	22	i	72*
Cc1c(C)n(C(=O)CSc2nc3ccccc3[nH]2)c2ccccc12	-77	98	47	14	+	68*
CC1(C(=O)NS(=O)(=O)c2cccs2)CCN1C(=O)C1(c2ccc(Cl)cc2)CC1 (stereo not given)	5	102	.	.	.	.
Clc1ccccc1-c1nnc2sc(CCc3ccccc3)nn12	6	92	63*	20	i	0
CCOc1ccc(N2C(=O)C(Cl)=C(Nc3ccccc3O)C2=O)cc1	-5	128	55	14	i	11*
O=C(CC[C@H]1O[C@@H](n2cnc3c(NC(=O)c4ccccc4)ncnc32)[C@H](O)[C@@H]1O)N[C@@H](CO)c1ccccc1	4	95	.	.	.	.
CCN1CCN(C(c2ccccc2)c2nnnn2Cc2ccc3c(c2)OCO3)CC1 (stereo not given)	10	95	61*	9	i	-2
CC(C)NC(=O)C1(C)CCN1C(=O)c1ccccc1F (stereo not given)	10	105	.	.	.	.
S=c1[nH]nc(-c2ccco2)n1/N=C/c1ccccc1Cl	-75	104	38	31	i	4
CCN(C(=O)COC(=O)c1cc2c(s1)CCCCC2)C1CCS(=O)(=O)C1 (stereo not given)	5	98	.	27	i	57
CC(=O)Nc1ccc(NC(=S)NC(=O)c2oc3ccccc3c2C)cc1	12	104	-10	4	i	-11
O=C1NC[C@H](CCCCN2C[C@H](Cc3ccc(O)cc3)N(CCc3ccccc3)C(=O)C2=O)N(CCc2ccc(O)cc2)C1=O	.	87	.	.	.	.
Cc1cc[n+](-c2nc3ccccc3nc2[N-]S(=O)(=O)c2ccccc2)cc1	15	105	3	10	+	51*
COc1ccc(CN2C[C@H]3CON(C)[C@H]3C[C@H]2c2ccc(-c3ccccc3)cc2)cc1	-8	99	.	.	.	.
CC(=O)Nc1ccc(NC(=O)Cn2cc3c(n2)CCCC3)cc1	5	118	2	44	i	2
CCn1c(SCc2nc3ccccc3[nH]2)nnc1-c1cccnc1	8	122	3	37	i	-8
O=C(/C=C/c1ccco1)N1CCc2ccccc21	8	91	-10	14	i	18*
COc1ccc(N2C[C@H](CSC)[C@@H](CC(=O)Nc3ccccc3)C2=O)cc1	12	96	.	.	.	.
COc1ccc(Nc2nnc(SCc3cc([N+](=O)[O-])cc4c3OCOC4)s2)cc1	-76	102	78*	28	i	-14
CCNC(=O)C1(C)CCN(C(=O)c2ccc(OC)cc2OC)C1 (stereo not given)	4	93	.	.	.	.
SMILES	PABP1 MLLE inh	ABCB6 inh 2	PHOSPHO1 block	AI-2 QS mod	PABP FP inh	eIF4H FP inh
CN1OC[C@@H]2CN(S(=O)(=O)c3ccccc3)[C@H](c3ccccc3Br)C[C@@H]21	5	102	.	.	.	.
Cc1ccc(C(=O)NCc2ccccn2)cc1Cl	-3	97	60*	13	i	6
O=S(=O)(NC(=S)NC1CCCCC1)c1ccccc1	37*	99	-5	7	i	-1
COC(=O)C1=C(C)NC(=O)/C1=C\c1cc(C)n(-c2ccccc2)c1C	-6	103	-14	7	i	63
COc1cc(C(=O)N2CCCC(C)(C(=O)NS(=O)(=O)C3CC3)C2)cc(OC)c1OC (stereo not given)	0	99	.	.	.	.
Clc1ccc2c(-c3ccccc3)nc(-c3cccs3)nc2c1	.	123	.	.	.	.
C=CCn1c(CNC(=O)c2cccs2)nnc1SCC(=O)Nc1ccc(C(=O)O)cc1	-113	97	90*	-1	i	6
COc1ccc(NCC(=O)N/N=C/C=C/c2ccccc2[N+](=O)[O-])cc1	12	93	6	9	+	-2
COc1ccc(C2CC=C(C(C)=O)CN2S(=O)(=O)c2ccc(C)cc2)cc1 (stereo not given)	-9	101	.	.	.	.
O=C(Nc1ccc2c(c1)OCCO2)C1c2ccccc2OCC(=O)N1CC(F)(F)F (stereo not given)	.	102	.	.	.	.
CCCCNC(=O)c1nc(C2CCN(S(=O)(=O)c3ccccc3C(F)(F)F)CC2)oc1-c1cccc(C(F)(F)F)c1	-5	104	.	.	.	.
CC(=O)Nc1sc(N)nc1-c1ccccc1	5	98	80*	24	i	-5
COc1ccc(NC(=O)Nc2cc(C)cc(C)c2)cn1	66*	92	32	11	i	50
CCNC(=O)C1(C)CCN(C(=O)c2ccccc2F)C1 (stereo not given)	10	93	.	.	.	.
COc1ccccc1CNC(=O)C1CC(c2ccccc2[N+](=O)[O-])=NO1 (stereo not given)	14	100	24	-12	+	54
CCOC(=O)C1=CCN(S(=O)(=O)c2ccc(Cl)cc2)C1c1ccc(C)cc1 (stereo not given)	14	90	.	.	.	.
O=C(N/N=C/c1ccc(-c2ccc([N+](=O)[O-])cc2)o1)C(O)c1ccccc1 (stereo not given)	-38	109	6	20	i	-6
Cn1c(=O)oc2cc(S(=O)(=O)N3CCC4(CC3)OCCO4)ccc21	-8	121	-4	12	+	95*
CSCCC(=O)N1C(C)CCCC1C(=O)O (stereo not given)	-1	109	23	23	i	-14
O=C1/C(=C\c2ccc(O)cc2)SC(=S)N1/N=C/c1ccc(O)cc1	-142	108	8	-2	+	83*
CC(=O)Nc1ccc2cc3ccc(NC(C)=O)cc3nc2c1	113	112	6	28	+	77*
Cc1cccc(OCC(=O)Nc2ccc3c(C)cc(=O)oc3c2)c1	-21	99	-4	13	+	78*
Cc1csc(NC(=O)CS(=O)(=O)c2ccccc2)n1	-11	100	28	2	+	83*
